The structures appear in SMILES notation. The campaign covered roughly 310,000 compounds. About 14,000 (4.5%) showed an effect of 50% or more. Effects have a minus sign here. The sample holds strong results, similar compounds and a random draw of the others, so the mix is not that of the screen.
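Note: peak tail current of the secondary pulse compared with the same well before compound.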

Sequence of human ether-à-go-go-related gene (hERG) potassium channel (Q12809 whole entry, looked up): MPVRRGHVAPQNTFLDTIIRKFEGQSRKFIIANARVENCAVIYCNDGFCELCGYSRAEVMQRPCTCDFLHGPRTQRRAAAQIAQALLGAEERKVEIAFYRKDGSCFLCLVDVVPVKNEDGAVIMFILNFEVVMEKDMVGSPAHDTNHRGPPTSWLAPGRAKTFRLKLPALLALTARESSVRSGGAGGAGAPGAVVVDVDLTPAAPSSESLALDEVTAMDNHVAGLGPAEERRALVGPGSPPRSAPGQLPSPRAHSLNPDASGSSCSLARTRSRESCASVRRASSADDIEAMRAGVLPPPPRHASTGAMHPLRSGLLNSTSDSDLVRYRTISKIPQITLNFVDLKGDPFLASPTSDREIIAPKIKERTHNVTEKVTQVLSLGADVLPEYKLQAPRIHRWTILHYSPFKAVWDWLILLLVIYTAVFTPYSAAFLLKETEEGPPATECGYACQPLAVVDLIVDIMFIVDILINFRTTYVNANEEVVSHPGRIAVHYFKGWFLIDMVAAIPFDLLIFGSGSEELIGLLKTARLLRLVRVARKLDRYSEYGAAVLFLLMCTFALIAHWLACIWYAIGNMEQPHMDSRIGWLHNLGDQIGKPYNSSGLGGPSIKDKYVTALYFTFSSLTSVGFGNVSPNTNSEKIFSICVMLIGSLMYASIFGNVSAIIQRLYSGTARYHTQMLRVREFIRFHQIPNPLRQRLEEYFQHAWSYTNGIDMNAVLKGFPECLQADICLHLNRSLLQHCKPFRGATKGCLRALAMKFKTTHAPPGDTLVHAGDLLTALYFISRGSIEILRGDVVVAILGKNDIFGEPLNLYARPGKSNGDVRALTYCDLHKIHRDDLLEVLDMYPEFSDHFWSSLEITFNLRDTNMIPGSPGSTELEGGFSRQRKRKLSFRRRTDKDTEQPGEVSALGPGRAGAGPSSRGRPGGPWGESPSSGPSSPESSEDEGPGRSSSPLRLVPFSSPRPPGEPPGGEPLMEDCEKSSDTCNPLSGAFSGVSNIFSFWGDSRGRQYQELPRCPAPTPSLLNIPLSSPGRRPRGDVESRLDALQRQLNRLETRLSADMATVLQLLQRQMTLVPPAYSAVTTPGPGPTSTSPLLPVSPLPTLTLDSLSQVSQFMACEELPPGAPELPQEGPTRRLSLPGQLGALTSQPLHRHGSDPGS

The experiment addresses human ether-à-go-go-related gene (hERG) potassium channel (human, UniProt Q12809). Put plainly: primary screen, population patch clamp on CHO cells stably expressing hERG; higher = less effect of the substance.
On to `Oc1ccc(Cl)cc1Nc1nc(NCC2CCCO2)c2ccccc2n1` (stereo not drawn), for which the “hERG current change (%, negative = inhibition) at 10uM” value is on record as 23%.
Regarding `O=C(CN1CCN(S(=O)(=O)c2ccc(Br)cc2)CC1)Nc1ccc(F)cc1F`, the “hERG current change (%, negative = inhibition) at 10uM” value was -73.5%.
In the case of `Cc1cc(/C=C(/C#N)C(=O)O)c(C)n1CCC(C)C` it was 4.68%.
In the case of `CN1CCN(c2nnc(-c3ccc(Cl)cc3)c3ccccc23)CC1` it was -45.7%.
In the case of `CCOc1ccc(CNC(=O)CCS(=O)(=O)Cc2cccc(Cl)c2)cc1OC` it was -12.1%; in that of `O=C(Cn1nnc(-c2ccccc2-n2cnnn2)n1)NCc1ccccc1`, -5.93%.
Turning to `CCCCNC(=O)/C=C/c1ccc(S(=O)(=O)Nc2ccc(OC)cc2)cc1`, the “hERG current change (%, negative = inhibition) at 10uM” value was 3.52%.
In the case of `CCc1ccc(-c2nc3ccc(Br)cc3c(C(=O)O)c2C)s1` it was 19.1%.
The result for `Cc1sc(NC(=O)C2=COCCO2)nc1-c1ccc(F)cc1` reads 15.5%; that for `CN(C)CCCNc1oc(-c2ccccc2Cl)nc1S(=O)(=O)c1ccccc1`, -43.3%.
The result for `Cc1cc(C(F)F)n2nc(C(=O)Nc3ccc(S(=O)(=O)NC45CC6CC(CC(C6)C4)C5)cc3)nc2n1` reads -8.28%; that for `CCOC(=O)C1(Cc2ccccc2)CCCN(C(=O)c2ccc(-n3ccnc3)cc2)C1` (stereo not drawn), -58.4%; that for `CSCC[C@H](NC(=O)OC(C)(C)C)c1nnc(SCc2cccc(F)c2)o1`, -30.3%.
Take `CN(C)CCCNC1=CC(=O)CC(c2ccccc2)C1` (stereo not drawn): the “hERG current change (%, negative = inhibition) at 10uM” value is reported as 3.58%.
The result for `C[n+]1cn(Cc2cc(Cl)ccc2OC(F)F)c2ccccc21.[Br-]` reads 2.96%.
In the case of `CCOC(=O)CSc1cc(C(F)(F)F)nc(-c2ccccn2)n1` it was -31.5%; in that of `CC(=O)Oc1ccc2oc(=O)c3c(c2c1)CCCN3C(=O)CN1CCOCC1`, 1.97%; in that of `CCc1ccccc1NC(=O)CSc1nc2ccccc2nc1N1CCOCC1`, -15.1%.
In the case of `CN(CC(=O)Nc1ccc(F)c(F)c1F)C1CCCCC1`, the “hERG current change (%, negative = inhibition) at 10uM” value is listed as -52.5%.
In the case of `O=C(CCC1CCCN(c2ncccn2)C1)NCc1ccc(F)c(F)c1` (stereo not drawn) it was -40.8%.
In the case of `COc1ccc(Cl)cc1NC(=O)CNCC(c1ccccc1)N(C)C.O=C(O)C(=O)O` (stereo not drawn) it was -73.9%; in that of `CCCNC(=O)Cc1c(C)n(C(=O)c2ccc(Cl)cc2)c2ccc(OC)cc12`, 14.6%; in that of `O=C(CCSCc1ccc(Cl)cc1)NCCC1=CCCCC1`, 11.4%.
The result for `CN(C)c1ccc(N2C(=NC(=O)COc3ccccc3)SC3CS(=O)(=O)CC32)cc1` (stereo not drawn) reads 23.7%; that for `COc1cc(C2Nc3cccc4cccc(c34)N2)ccc1OC(C)=O`, 11.2%.
Regarding `CCN(CC)CCN=Cc1c(O)n(CCC2=CCCCC2)c(=O)[nH]c1=O`, the “hERG current change (%, negative = inhibition) at 10uM” value is -65.6%.
For `Cc1cccc(NS(=O)(=O)c2ccc3nc(-c4ccccc4)[nH]c3c2)c1C`, the “hERG current change (%, negative = inhibition) at 10uM” value is reported as 11.8%.
The result for `Br.CCN(CC)CCn1c(=N)n(CCOc2ccccc2)c2ccccc21` reads -53.6%; that for `CC(C)(C)NS(=O)(=O)c1cc2c3c(c1)CCN3C(=O)CC2`, 17.4%.
Consider `COc1ccc(-c2cc(C3CCN(Cc4cccc(C(F)(F)F)c4)CC3)[nH]n2)cc1`, for which the “hERG current change (%, negative = inhibition) at 10uM” value is given as -55.2%.
Consider `Cl.O=C(c1ccco1)N1CCN(CCCCOc2cccc3ccccc23)CC1`, for which the “hERG current change (%, negative = inhibition) at 10uM” value is reported as -62.4%.
The result for `COCCCNCC(=O)Nc1ccc(OC(F)(F)F)cc1.Cl` reads -30%; that for `CC(=O)N1CCN(c2ccccc2NC(=O)COc2ccc(Cl)cc2Cl)CC1`, -22.3%; that for `CC(c1ccccc1)N1CC(C(=O)N2CCN(c3ccc(F)cc3)CC2)CC1=O` (stereo not drawn), -65.3%.
In the case of `CC(=O)Nc1ccccc1C(=O)OCc1ccccc1F`, the “hERG current change (%, negative = inhibition) at 10uM” value is reported as 3.58%.
`Cc1ccc(CN2C(=O)CCC2C(=O)NCCN2CCOCC2)cc1` (stereo not drawn): the “hERG current change (%, negative = inhibition) at 10uM” value stood at 3.18%.
With `CN(C)c1ccc(/C=C(\NC(=O)c2ccccc2)C(=O)NCCN2CCOCC2)cc1`, the “hERG current change (%, negative = inhibition) at 10uM” value is on record as -19.9%.
In the case of `CCOC(=O)/C(=C/c1ccccc1)NC(=O)c1ccco1` it was -7.55%.
On to `CC(=O)Oc1ccc(NC(=O)Cc2ccccc2)cc1`, for which the “hERG current change (%, negative = inhibition) at 10uM” value amounted to 24.9%.
As for `O=c1c2ccccc2nnn1Cc1ccc(Br)cc1`, the “hERG current change (%, negative = inhibition) at 10uM” value came out at 8.66%.
For the compound `CN(CCCN1CCOCC1)C(=O)c1cc(COc2c(F)cccc2F)on1`, the “hERG current change (%, negative = inhibition) at 10uM” value came out at 2.44%.
For `O=C(COC(=O)c1ccc(Cl)c(S(=O)(=O)NCc2ccccc2)c1)NCC1CCCO1` (stereo not drawn), the “hERG current change (%, negative = inhibition) at 10uM” value was -53%.
The result for `CCc1cccc(NC(=O)C2CCCN2S(=O)(=O)c2ccc3c(c2)n(C)c(=O)c(=O)n3C)c1` (stereo not drawn) reads -9.62%; that for `CC(C)Cn1c(SCC(=O)N2CC(=O)Nc3ccccc32)nc2ccccc21`, 4.27%; that for `COc1ccc2cc(-c3[nH]ncc3CN3C[C@@H]4CCC[C@H]3C4)ccc2c1`, -58.7%.
Take `COC(=O)Nc1sc2c(c1C(N)=O)CCCCCC2`: the “hERG current change (%, negative = inhibition) at 10uM” value is 11.9%.
The result for `CC1CN(CC(=O)NC(C)c2ccccc2)CC(C)O1` (stereo not drawn) reads 9.23%; that for `COc1cc(/C=C2/SC(=S)N(CC(=O)O)C2=O)ccc1OCC(=O)Nc1ccc(C)c(C)c1`, -6.69%.
In the case of `Cn1c(=O)c2c(nc(SCC(=O)NCC3CCCO3)n2C)n(C)c1=O` (stereo not drawn) it was 2.28%; in that of `Cc1c(C(=O)NCCN2CCOCC2)sc2nc(-c3ccc(F)cc3)cn12`, -23.6%; in that of `C=CCn1c(COc2ccc(OC)cc2)nnc1SC(C)C(=O)NC1CC1` (stereo not drawn), -11.6%.
Turning to `Cc1cnc(CN(C)Cc2c(C(=O)N3CCCCCCC3)nc3ccc(Cl)cn23)[nH]1`, the “hERG current change (%, negative = inhibition) at 10uM” value was found to be -29%.
In the case of `CC(=O)N1CCC2(CC1)CC(=O)c1cc(OCC(=O)N3CCC4(CC3)OCCO4)ccc1O2` it was 18.5%.
In the case of `COCCCn1c(C(=O)N2CCOCC2)cc2c(=O)n3ccccc3nc21` it was 2.75%; in that of `Cc1ccc(S(=O)(=O)C2(C(=O)N3CCCCCC3)CC2)cc1`, -11.6%.
For `O=c1c2[nH]c3cccc(Cl)c3c2ncn1CC1CCCO1` (stereo not drawn), the “hERG current change (%, negative = inhibition) at 10uM” value was -9.51%.
In the case of `O=C(NCc1ccc(F)cc1)C(=O)NCC1CCCN1S(=O)(=O)c1ccccc1` (stereo not drawn) it was -38.2%.
The result for `CCOC(=O)Cc1csc(NC(=O)Cc2ccc(C)cc2)n1` reads -18%; that for `CC1(C)SC(=S)N(/N=C/c2ccc(O)cc2)C1N(O)C(=O)Nc1ccc([N+](=O)[O-])cc1` (stereo not drawn), -10.2%; that for `CC1CCN(C(C)C(=O)Nc2ccccc2-c2ccccc2)CC1.O=C(O)C(=O)O` (stereo not drawn), -15.4%.
In the case of `OCc1cc(C(O)CNCCCCCCOCCCCc2ccccc2)ccc1O` (stereo not drawn), the “hERG current change (%, negative = inhibition) at 10uM” value is recorded as -57.9%.
The result for `COc1ccc(S(=O)(=O)Nc2nc3ccccc3nc2NCC2CCCO2)cc1` (stereo not drawn) reads 5.29%; that for `C=CCn1c(SCc2cccnc2)nnc1-c1ccncc1`, -1.49%.
The result for `O=C(NCC(c1ccco1)N1CCc2ccccc2C1)c1ccc(Br)cc1` (stereo not drawn) reads -12.6%.
The result for `COc1ccc(CNC(=O)C[C@H]2C(=O)N(CCc3ccccc3)C[C@@H]2Cc2ccccc2)cc1` reads -53%.
With `CC1CCCC/C1=N/Nc1ccc([N+](=O)[O-])cc1[N+](=O)[O-]` (stereo not drawn), the “hERG current change (%, negative = inhibition) at 10uM” value was -1.11%.
In the case of `CC[n+]1c(/C=C2/C=C(C)CC(C)(C)C2)sc2ccc(OC)cc21.Cc1ccc(S(=O)(=O)[O-])cc1` it was -68.7%; in that of `CCS(=O)(=O)Nc1cccc(C2=NN(C(=O)c3ccco3)C(c3ccco3)C2)c1` (stereo not drawn), -4.98%; in that of `COc1ccc(N2CCN(CC(O)COCc3ccccc3)CC2)cc1.Cl` (stereo not drawn), -25.2%.
The result for `CCCC(=O)c1ccc(N2CCN(C(=O)c3ccccc3Br)CC2)c(F)c1` reads -23.7%.
In the case of `COc1cc(OC)c(OC)cc1CN1CCN(C(=O)Cc2ccccc2)CC1.O=C(O)C(=O)O` it was 5.5%; in that of `COCCCNC(=O)CCC(=O)Nc1ccc2nc(N3CCOCC3)cc(C)c2c1`, 4%; in that of `CN(C)S(=O)(=O)c1ccc(N2CCCC2)c(C(=O)NC(c2ccccc2)c2ccccc2)c1`, 6.73%.
Regarding `CCOC(=O)c1c(NC(=O)C2COc3ccccc3O2)sc2c1CCN(Cc1ccccc1)C2.Cl` (stereo not drawn), the “hERG current change (%, negative = inhibition) at 10uM” value is 0.603%.
The result for `Nc1nc(N2CCOCC2)nc2ccccc12` reads -19.7%; that for `Cc1cnc(C(=O)OCC(=O)N=c2sccn2Cc2ccccc2Cl)cn1`, 10.1%; that for `CCN(CC(=O)NCc1cccs1)C(=O)c1cccc(S(=O)(=O)NC)c1`, -12.2%.
In the case of `Cl.OC(CCCCN1CCCCC1)c1ccccc1` (stereo not drawn) it was -18.1%; in that of `Cc1occc1C(=O)N1CCN(c2ccccc2)CC1`, -8.67%.
In the case of `O=C(Nc1ccccc1OC(F)F)c1cc2c(s1)CCC2` it was -16.4%; in that of `O=C(CCC1CCCC1)N1CCN(C(=O)COc2ccccc2)CC1`, -28.8%; in that of `Cn1c(OCc2ccc3c(c2)OCO3)nc2c1c(=O)n(Cc1cccc(Cl)c1)c(=O)n2C`, -0.643%.
In the case of `COc1cccc(C(=O)C2CCCN(Cc3ccc(F)cc3)C2)c1` (stereo not drawn), the “hERG current change (%, negative = inhibition) at 10uM” value was determined as -18.6%.
The result for `CCN(CC)c1nc(C)nc2c1sc(=S)n2C` reads -1.82%.
In the case of `O=C(Cn1cc[n+](Cc2ccccc2)c1)c1ccc([N+](=O)[O-])cc1.[Br-]` it was -23.7%.
Consider `Cc1ccc(NC(=O)CN(C)C(=O)c2cccc(S(=O)(=O)N3CCc4ccccc43)c2)cc1`, for which the “hERG current change (%, negative = inhibition) at 10uM” value was -15.6%.
`O=C1CC(=C(c2ccccc2)c2ccccc2)C(=O)N1CCCCN1CCN(c2ccccc2)CC1`: the “hERG current change (%, negative = inhibition) at 10uM” value is reported as -63.3%.
`CCOc1ccc(NCc2cccn2-c2nnc(N3CCC(C(=O)NCCCN4CC(C)CC(C)C4)CC3)s2)cc1` (stereo not drawn): the “hERG current change (%, negative = inhibition) at 10uM” value was -66.2%.
In the case of `Cc1cc(C)nc(NS(=O)(=O)c2ccc(NC(=O)CCN3C(=O)c4ccccc4C3=O)cc2)n1`, the “hERG current change (%, negative = inhibition) at 10uM” value is listed as 3.74%.
For `O=C(CNC(=O)c1ccc(Br)o1)NCc1ccccc1Cl`, the “hERG current change (%, negative = inhibition) at 10uM” value is 1.15%.
On to `CCN(CC)CCCNC(=O)c1cc2c(Cl)nc3ccccc3c2s1`, for which the “hERG current change (%, negative = inhibition) at 10uM” value is listed as -47.1%.
`Cc1nn2c3ccccc3n(CC(=O)c3cccs3)c2nc1=O`: the “hERG current change (%, negative = inhibition) at 10uM” value is reported as 1.78%.
In the case of `CCOc1cc(-c2nc3ccccc3s2)ccc1O` it was 4.57%; in that of `COc1ccc(-c2cc(C(=O)NCCCn3ccnc3)c3ccccc3n2)c(OC)c1`, -32%.
The result for `CN(c1ccccc1)S(=O)(=O)c1cccc(C(=O)NCc2ccccc2CN2CCCC2)c1` reads -74.6%; that for `CN1CCN(C(=O)/C(=C/c2cccs2)NC(=O)c2ccco2)CC1`, -70.5%; that for `Cc1ccc2c(c1)C(=C(C#N)C#N)C(=O)N2CCN1CCOCC1`, -38.6%.
Turning to `CCn1c(SCC(=O)Nc2nnc(C)s2)nnc1-c1ccco1`, the “hERG current change (%, negative = inhibition) at 10uM” value was -5.98%.
As for `COc1ccc(-c2nn(-c3ccccc3F)cc2CNCCn2nc(C)cc2C)cc1`, the “hERG current change (%, negative = inhibition) at 10uM” value is on record as -50.2%.
